{
  "source": "the OligoGym collection",
  "data": [
    {"biological_target": "SSX3", "experiment": "pooled miR-30 sensor sort-seq; sequence = guide strand", "conditions": "shRNA", "values": [
      {"sequence": "TATCATGTTAATCTTCTCAGAG", "sensor-assay potency score (higher = more potent)": -0.0343},
      {"sequence": "TATTACGCATGAAAGATGGGAG", "sensor-assay potency score (higher = more potent)": 0.05},
      {"sequence": "TTCTCCGAGACTTTCATCTTTT", "sensor-assay potency score (higher = more potent)": -0.696},
      {"sequence": "CATCTGAGGACGTTGAACCTGA", "sensor-assay potency score (higher = more potent)": -0.724},
      {"sequence": "TAACAGAATGACACACTTCAAG", "sensor-assay potency score (higher = more potent)": -1.11},
      {"sequence": "TTGAACCTGATTCCCACGGTTA", "sensor-assay potency score (higher = more potent)": -0.528}
    ]},
    {"biological_target": "SSX4B", "experiment": "pooled miR-30 sensor sort-seq; sequence = guide strand", "conditions": "shRNA", "values": [
      {"sequence": "AACCATTTTCTTCCTCTGCTGG", "sensor-assay potency score (higher = more potent)": -0.606},
      {"sequence": "TTTAGCTTCATATACACATAGA", "sensor-assay potency score (higher = more potent)": -0.61},
      {"sequence": "ATTCCTGTGGTTTCGATCGTTA", "sensor-assay potency score (higher = more potent)": -0.284},
      {"sequence": "TGTCTTGTTAATCTTCTCCAAG", "sensor-assay potency score (higher = more potent)": -1.4},
      {"sequence": "TTCATAAACCACCAGCTGCTTT", "sensor-assay potency score (higher = more potent)": -1.07},
      {"sequence": "TTGTTAATCTTCTCCAAGGTAC", "sensor-assay potency score (higher = more potent)": -0.679},
      {"sequence": "TTAGTCATGACCTCATAGTTTA", "sensor-assay potency score (higher = more potent)": -0.622},
      {"sequence": "TAATCTTCTCCAAGGTACTTGG", "sensor-assay potency score (higher = more potent)": -0.322},
      {"sequence": "TGATATTTGAGCATCATCCCTG", "sensor-assay potency score (higher = more potent)": 0.125},
      {"sequence": "TTTAGTCATGACCTCATAGTTT", "sensor-assay potency score (higher = more potent)": -0.792},
      {"sequence": "TCTCTGATATTTGAGCATCATC", "sensor-assay potency score (higher = more potent)": -2.01},
      {"sequence": "TTAATCTTCTCCAAGGTACTTG", "sensor-assay potency score (higher = more potent)": 0.0289}
    ]},
    {"biological_target": "SSX5", "experiment": "pooled miR-30 sensor sort-seq; sequence = guide strand", "conditions": "shRNA", "values": [
      {"sequence": "TGCTTTTGCATCTTCTCTGGTA", "sensor-assay potency score (higher = more potent)": -0.325},
      {"sequence": "TTGTTAACCTTCTCAGAGGTAT", "sensor-assay potency score (higher = more potent)": -0.473},
      {"sequence": "TTCATAAATCACCAGTTGCTTT", "sensor-assay potency score (higher = more potent)": -1.18},
      {"sequence": "TTGCTCATCAGTGAAAACGCTA", "sensor-assay potency score (higher = more potent)": -0.328},
      {"sequence": "TACACAAACTGAAATATGCATT", "sensor-assay potency score (higher = more potent)": -0.947},
      {"sequence": "TTCTCGGGCGTGATCTTCGGGA", "sensor-assay potency score (higher = more potent)": -0.793},
      {"sequence": "TTCTCTCACGCACTCTGTGGGT", "sensor-assay potency score (higher = more potent)": -1.32},
      {"sequence": "TGGTATTTGAGAACCAACCCTA", "sensor-assay potency score (higher = more potent)": -0.335},
      {"sequence": "TTTCTCTCACGCACTCTGTGGG", "sensor-assay potency score (higher = more potent)": -0.559},
      {"sequence": "TTGCTTTCTCTCACGCACTCTG", "sensor-assay potency score (higher = more potent)": 0.108},
      {"sequence": "AACAGAAACACTAACATCGAAC", "sensor-assay potency score (higher = more potent)": -0.742},
      {"sequence": "TTTGAGAACCAACCCTAGGTCT", "sensor-assay potency score (higher = more potent)": -0.607}
    ]},
    {"biological_target": "ST6GAL2", "experiment": "pooled miR-30 sensor sort-seq; sequence = guide strand", "conditions": "shRNA", "values": [
      {"sequence": "TGCGTCGTAGTACAGCTCGTGG", "sensor-assay potency score (higher = more potent)": -0.842},
      {"sequence": "TAAGATTTGCGGAATATGGGGC", "sensor-assay potency score (higher = more potent)": 0.141},
      {"sequence": "TTAATGATGCGTATGGTGGTTT", "sensor-assay potency score (higher = more potent)": -0.296},
      {"sequence": "TTTATGTTCAAACCCATCTTGG", "sensor-assay potency score (higher = more potent)": -0.693},
      {"sequence": "TACACGTGCACCTCTCTGCACA", "sensor-assay potency score (higher = more potent)": -0.913},
      {"sequence": "TTCTCTTTAGTGTTCTCCTGGA", "sensor-assay potency score (higher = more potent)": 0.105},
      {"sequence": "AAGTAGTCGTCATCCTCCGGGT", "sensor-assay potency score (higher = more potent)": -0.429},
      {"sequence": "AAAGTAGTCGTCATCCTCCGGG", "sensor-assay potency score (higher = more potent)": 0.386},
      {"sequence": "TTGAATCTTCTCTTTAGTGTTC", "sensor-assay potency score (higher = more potent)": 0.135},
      {"sequence": "TTGGTTGAATCTTCTCTTTAGT", "sensor-assay potency score (higher = more potent)": -0.57}
    ]}
  ]
}
